ChEMBL document CHEMBL4513216, “Probing the Open Global Health Chemical Diversity Library for Multistage-Active Starting Points for Next-Generation Antimalarials” (ACS Infect Dis, 2020)
The campaign covered roughly 69,000 compounds. About 8,600 (12%) showed an effect of 50% or more. What follows is part of a selection rich in strong results, with near analogues and random picks from the rest.

test system: Plasmodium berghei; test: Screen against P. berghei liver stage (PbLuc), transformed with Luciferase, at 10uM; assay type: functional, HepG2; settings: tested at 10 uM

SMILES | INHIBITION [%]
CNC(=O)CCS(=O)(=O)Cc1coc(-c2ccc(F)cc2)n1 | 7.43
CC(C)N1CCCC(CN(C)c2ccc(Cn3ccnc3)cn2)C1 (stereo not given) | -23.4
COC[C@@H]1CCC[C@]12CN(Cc1cccc(C)n1)CCO2 | -11.8
CCC(C(=O)NCc1csc(-c2ncccn2)n1)n1cccn1 (stereo not given) | 60.4
COCCOc1ccnc(-c2noc([C@@H]3CCCN3CC(C)C)n2)c1 | -15.6
OC1(CN2CCCC2)COCCN(c2ncnc3[nH]ccc23)C1 (stereo not given) | 19.3
NC(=O)c1cn(CC2CCC2)c(C2CC2)n1 | -21.8
Clc1ccccc1C1(c2ccnc(C3CC3)n2)CCNCC1 | 44.1
O=C(NC[C@]12COC[C@H]1CN(CC1CCOCC1)C2)c1ccco1 | 3.11
Fc1ccc(CC2CCN(Cc3nccs3)CC2)cc1 | 38.7
CCc1ccc(N2CCC(NS(=O)(=O)N(CC)CC)CC2)cc1 | 53.4
CNc1cc(-c2ccncc2)ncn1 | 24.8
Cc1ccc(S(=O)(=O)N2CCOCC2C#N)c(F)c1 (stereo not given) | -26.1
CS(=O)(=O)c1ccc(CNc2nccc(C(F)(F)F)n2)cc1 | -33.9
Cc1nc(N2C[C@@H](CN3CCCN(C)CC3)[C@@H](CO)C2)c2ccsc2n1 | 50.1
CC(C)=CCN1CC2(CCN(C(=O)CCn3ccnc3C)CC2)CC1=O | 27.7
Cn1nccc1C1CCN(Cc2ccn(-c3ccccc3)n2)CC1 | 74.2
CNc1ncc(C(=O)N2CCC(CCc3ccccc3)CC2)cn1 | -25.2
Cc1nc(-c2cc(C(=O)N3CCCN(C)CC3)c3ccccn23)cn1C | 21.7
CC(C)(C)Nc1c(C2CCN(C(=O)C(C)(C)C)CC2)nc2ccccn12 | 30.3
O=C(Nc1nc[nH]n1)c1cc(-c2ccc(F)cc2)n[nH]1 | 16
COc1ccc(CN2CCO[C@H]3[C@H](OCc4ccncc4)CC[C@@H]32)cc1 | 90.1
Cc1nc(CN2CCO[C@@H]3CN(C(=O)CN(C)C)CC[C@@H]3C2)cs1 | -9.18
CCN(CC)S(=O)(=O)c1cccc(C(=O)N(C)Cc2ccsc2)c1 | -61.4

SMILES | INHIBITION [%]
COc1ccccc1C1(CNc2cn[nH]c(=O)c2Cl)CCOCC1 | -9.69
O=C(c1cnccn1)N1CCO[C@H]2[C@H](OCc3cccnc3)CC[C@@H]21 | 7.31
CCN(Cc1ccoc1)C(=O)NC1CCN(CC2CC2)C1 (stereo not given) | 19.3
CCOCCN1CCN(c2ccc(C#N)cn2)CC1 | 45.4
c1cnc(NC2COC3(CCN(Cc4ccoc4)CC3)C2)nc1 (stereo not given) | 3.25
Cc1cc(C)c(CNC(=O)NC(C)c2ccc3c(c2)CCC3)c(=O)[nH]1 (stereo not given) | 48.2
O=C(NCc1ccc2c(c1)OCO2)c1ccc(N2CCCCC2)nn1 | 33.4
Cc1ccc(C(=O)N2CCCCC2c2[nH]ncc2S(C)(=O)=O)cn1 (stereo not given) | 24.8
COc1ccc(CNC2CCCc3nc(N(C)C)ncc32)c(OC)c1 (stereo not given) | 16.7
CCOc1ccc(Br)cc1S(=O)(=O)N(CC)Cc1ccc(N(C)C)cc1 | 61.5
CN(C)C(=O)CNC(=O)c1ccc(Cl)cc1F | -12.6
O=C1[C@H]2CN(Cc3ccncc3)C[C@H]2CN1c1ccsc1 | 15.9
CC(=O)NCC(=O)N1C[C@@H](C)[C@@]2(CCN(c3ccsc3)C2=O)C1 | 15.9
C[C@@H](CO)NC(=O)c1ccc2nc(NS(C)(=O)=O)sc2c1 | 54.2
CS(=O)(=O)c1ccc(CNC(=O)Nc2cn[nH]c2)cc1 | -21.7
CCCN1CCc2c(C(=O)N(C)Cc3ccccn3)nn(C)c2C1 | 55.6
O=C(c1ccccc1)N1CCO[C@@H]2CN(Cc3ccc[nH]3)C[C@@H]2C1 | 35.8
O=C(c1ccoc1)N1CC[C@H]2[C@H]1CCN2S(=O)(=O)C1CC1 | 44.8
O=C1CCCN1Cc1nnc2n1CCN(Cc1ccccn1)CC2 | -30.7
CCC[C@H]1CN(CCS(C)(=O)=O)C[C@@H]1NC(=O)c1cc(CC)on1 | 50.1
COc1cccc(S(=O)(=O)CCN2CCn3c(C)nnc3C2)c1 | -17
CN(c1ccc(CNc2ccc(Cl)cn2)cc1)S(C)(=O)=O | -95.7
CC(C)N(CC(=O)Nc1cccc(C#N)c1)C1CC1 | 54.8
CCn1nccc1CNC(=O)CCC1CCCC1 | 13

SMILES | INHIBITION [%]
Cc1cnn(CCNCc2ccc(S(C)(=O)=O)cc2)c1 | -13.1
COCC1COCCC12CCN(C(=O)COc1ccccc1C)CC2 (stereo not given) | 0.542
CCc1cc(N2CCC(N[C@@H]3CS(=O)(=O)C[C@H]3O)CC2)nc(N(C)C)n1 | 35.3
Cc1nc(C(C)(C)NC(=O)Nc2cccc(C#N)c2)no1 | -4.74
CC(=O)c1ccc(OCC(=O)NS(=O)(=O)c2ccc(Cl)s2)cc1 | 36.8
Cc1nc(CC(=O)N2CCn3c(nnc3C(C)C)C2)cs1 | 18.15
O=C(c1ccncc1)N1C[C@H]2CC[C@@H](C1)N(S(=O)(=O)c1cccnc1)C2 | -66.4
Fc1cccc(N2CCCC3(CN(Cc4cccnc4)CCO3)C2)c1 (stereo not given) | 71.9
Oc1nnc(-c2cccs2)c2sc(N3CCCC3)nc12 | 47.7
O=C(NCCN1CCC(c2cccs2)CC1)c1ccc(F)cc1Cl | 56.6
COc1cnc(CSc2nnc(C)s2)cc1OCC(N)=O | 34.2
NC(=O)C1(c2cnccn2)CCCN1Cc1ccc(Cl)cc1 (stereo not given) | -7.79
COc1ccc(C(=O)N2C[C@@H](c3ccccc3)[C@@H]3NCCCC[C@@H]32)cc1 | 15.9
Cc1nc(CN2C(=O)C[C@@H]3[C@@H]2CCN3S(=O)(=O)C2CC2)cs1 | -64.1
CC(C)Nc1ncnc2c1CCN(C(=O)c1ccncc1F)CC2 | 53.5
Cc1nonc1CN1CC[C@@](O)(C2CCOCC2)[C@H](C)C1 | 47.7
CC(CC#N)NC(=O)c1cc(Br)c2c(c1)OCCO2 (stereo not given) | 12.7
Cc1nn(C)c(C)c1OCC(=O)NCC(O)c1ccco1 (stereo not given) | 40.6
CSc1ncc(CN2C[C@@H]3CC[C@H]2CN(C2CCOCC2)C3)cn1 | 9.91
CCCc1nc(NCc2c(C)nn(CCC)c2C)c2cnn(C)c2n1 | 66.6
O=C(NC1CCCc2nc(N3CCOCC3)ncc21)C1CCCCC1 (stereo not given) | 17.1
Cc1nnc(NCc2ccccc2F)c(C#N)c1C | 1.35
